# Assay results as given in PubChem BioAssay (NCATS).
# Several values for one entry are separate records, joined by “and”; a condition that tells them apart may be missing. Equal values may be shown once. Records with an inconclusive call do not appear. Where a call stands in place of a potency, no number is given. Activity calls are given as the source filed them. Unless noted, the call rests on the fitted dose curve; in most records, active means well fitted curve in the direction sought with a large enough effect; inconclusive means small, poorly fitted or top-dose-only effect, or another doubt; inactive means no such curve, though single readings can be large; an effect the other way counts as inactive or inconclusive.
# How the values were obtained:
# [1] = Cell Viability - SK-N-SH (AID 435; calls by dose curve; further: potency means the concentration at half of the fitted maximal effect); conditions: SK-N-SH neuroblastoma cell viability qHTS
# Summary of the method: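 SK-N-SH human neuroblastoma cells (1500/well) were exposed to compounds in complete medium for 40 h at 37 °C, and intracellular ATP was then measured by CellTiter-Glo luminescence. AC50 was taken from Hill fits, normalized to DMSO and 100 uM tamoxifen.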
# [2] = Cell Viability - N2a (AID 540); conditions: N2a mouse neuroblastoma cell viability; activity change, negative = cytotoxicity: at 92.2 µM (top of the series); further: nearly all actives have a fitted effect of over 45% in size; further: potency means the concentration at half of the fitted maximal effect
# Summary of the method: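 CellTiter-Glo ATP luminescence, read 20 min after reagent at room temperature, reported viability following 40 h compound treatment at 37 °C. N2a mouse neuroblastoma cells seeded 1500/well; Hill equation gave AC50.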
# [3] = Cell Viability - H-4-II-E (AID 543); conditions: H-4-II-E rat hepatoma viability; series mostly up to 92.2 µM; further: nearly all actives have a fitted effect of over 35% in size; further: potency means the concentration at half of the fitted maximal effect
# Summary of the method: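 CellTiter-Glo luminescence (intracellular ATP) measured after 40 h compound exposure at 37 °C in H-4-II-E rat hepatoma cells seeded at 1500/well. Values are AC50s fitted with the standard Hill equation.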
# [4] = Cell Viability - Renal Proximal Tubule (AID 545); conditions: renal proximal tubule cells viability, primary cells of rat origin; activity change, negative = cytotoxicity: at 91.7 µM (top of the series); further: nearly all actives have a fitted effect of over 40% in size; further: potency means the concentration at half of the fitted maximal effect
# Summary of the method: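 Primary rat renal proximal tubule cells (1000/well) were treated with compounds for 40 hr at 37 °C in complete medium. Intracellular ATP was measured by CellTiter-Glo luminescence, and AC50 values came from Hill-equation fits of concentration-response data.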
# [5] = Cell Viability - LYMP2-001 (AID 921); conditions: LYMP2-001 lymphoblastoid cell viability; series mostly up to 92.2 µM; further: nearly all actives have a fitted effect of over 70% in size; further: potency means the concentration at half of the fitted maximal effect
# Summary of the method: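 Human lymphoblastoid cells (Coriell), 2500 per well, were preincubated 5 hr at 37 C, then exposed to compounds in complete medium for 24 hr at 37 C. Cellular ATP was read by CellTiter-Glo luminescence; AC50 from Hill fits of concentration-response data.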
# [6] = MultiTox-Fluor Cytotoxicity Assay - LYMP1-001 - Live Cells (AID 947); conditions: LYMP1-001 lymphoblastoid cells, live-cell protease fluorescence viability; series mostly up to 92.2 µM
# [7] = Cell Viability - LYMP2-005 (AID 967); conditions: LYMP2-005 lymphoblastoid cell viability; series mostly up to 92.2 µM; further: potency means the concentration at half of the fitted maximal effect
# Summary of the method: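 CellTiter-Glo luminescence (cellular ATP) read-out; LYMP2-005 lymphoblastoid cells, 2500/well, 5 h pre-incubation, then 24 h compound exposure at 37 C in complete medium. Tetraoctylammonium bromide positive control; AC50 by standard Hill fit.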
# [8] = Cell Viability - LYMP2-009 (AID 968); conditions: LYMP2-009 lymphoblastoid cell viability; series mostly up to 92.2 µM; further: nearly all actives have a fitted effect of over 55% in size; further: potency means the concentration at half of the fitted maximal effect
# [9] = Cell Viability - LYMP2-015 (AID 971); conditions: LYMP2-015 lymphoblastoid cell viability; series mostly up to 92.2 µM; further: nearly all actives have a fitted effect of over 55% in size; further: potency means the concentration at half of the fitted maximal effect
# Summary of the method: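 Cytotoxicity readout: decrease in intracellular ATP (CellTiter-Glo luminescence) in 2500 LYMP2-015 lymphoblastoid cells/well after 24 h compound exposure at 37 C. Concentration-response data fitted with the standard Hill equation to give AC50.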
# [10] = Cell Viability - LYMP2-017 (AID 972); conditions: LYMP2-017 lymphoblastoid cell viability; series mostly up to 92.2 µM; further: nearly all actives have a fitted effect of over 55% in size; further: potency means the concentration at half of the fitted maximal effect
# Summary of the method: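 CellTiter-Glo luminescence (cellular ATP, 30 min RT) measured cytotoxicity after 24 hr compound treatment at 37 C. Cells were a human lymphoblastoid line, LYMP2-017, plated at 2500/well and incubated 5 hr first; concentration-response fitted with Hill equation for AC50.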
# [11] = Cell Viability - LYMP2-006 (AID 978); conditions: LYMP2-006 lymphoblastoid cell viability, qHTS; series mostly up to 92.2 µM; further: nearly all actives have a fitted effect of over 60% in size; further: potency means the concentration at half of the fitted maximal effect
# Summary of the method: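 Human lymphoblastoid cells, 2500 per well, were preincubated 5 hr at 37 C, then exposed to compounds for 24 hr at 37 C in complete medium. Viability was read as intracellular ATP by CellTiter-Glo luminescence; AC50 from Hill-equation fits of qHTS concentration-response data.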
# [12] = Cell Viability - LYMP2-010 (AID 981); conditions: LYMP2-010 lymphoblastoid cell viability, qHTS; series mostly up to 92.2 µM; further: nearly all actives have a fitted effect of over 55% in size; further: potency means the concentration at half of the fitted maximal effect
# Summary of the method: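 CellTiter-Glo ATP luminescence measured cytotoxicity after 24 h compound exposure at 37 C. LYMP2-010 cells were seeded at 2500/well, with tetraoctylammonium bromide as control; concentration-response curves gave AC50 values by the Hill equation.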
# [13] = qHTS assay for small molecule agonists of retinoid X receptor alpha signaling (AID 588544); conditions: HEK293T RXRa-UAS-bla, beta-lactamase reporter, 18 h; 530 nm emission
# [14] = biological target: Thyroid hormone receptor beta (Homo sapiens) (UniProt P10828); test: qHTS assay for small molecule agonists of thyroid hormone receptor beta signaling (AID 588545; calls by dose curve); conditions: TR-UAS-bla GripTite HEK 293, beta-lactamase ratio, agonist mode, 18 h; series mostly up to 76.7 µM
# Sequence of Thyroid hormone receptor beta (Homo sapiens) (P10828 whole entry, looked up): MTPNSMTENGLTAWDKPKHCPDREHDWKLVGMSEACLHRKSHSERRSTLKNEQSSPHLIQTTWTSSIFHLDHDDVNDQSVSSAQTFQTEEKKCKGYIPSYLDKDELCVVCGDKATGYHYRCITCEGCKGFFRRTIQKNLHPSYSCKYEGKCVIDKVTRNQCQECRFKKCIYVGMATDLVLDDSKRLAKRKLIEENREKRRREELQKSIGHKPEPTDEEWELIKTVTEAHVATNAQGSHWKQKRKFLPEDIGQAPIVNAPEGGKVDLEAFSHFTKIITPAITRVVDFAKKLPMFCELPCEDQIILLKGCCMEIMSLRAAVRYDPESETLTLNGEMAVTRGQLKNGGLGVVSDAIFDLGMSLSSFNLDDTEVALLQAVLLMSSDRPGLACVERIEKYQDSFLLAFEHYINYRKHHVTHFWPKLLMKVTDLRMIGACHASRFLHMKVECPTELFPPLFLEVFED
# Summary of the method: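 Agonist activity was read as beta-lactamase CCF4 fluorescence (405 ex, 460/530 em), scaled between DMSO (0%) and 10 nM T3 (100%), then Hill-fitted for EC50 and efficacy. HEK 293 TR-UAS-bla cells in 2% charcoal/dextran FBS medium were exposed 18 h at 37 C.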
# [15] = biological target: Thyroid hormone receptor beta (Homo sapiens) (UniProt P10828); test: qHTS assay for small molecule antagonists of thyroid hormone receptor beta signaling (AID 588547; active means well fitted inhibition curve with a large enough effect in the signal ratio, with a control signal flat, not every such curve was filed as active; the % refers to the signal ratio;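 further: cells stimulated with 0.4 nM T3 agonist during compound exposure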); conditions: TR-UAS-bla HEK293, beta-lactamase ratio, antagonist mode, 18 h
# Summary of the method: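 TR-UAS-bla GripTite HEK293 cells in 2% charcoal/dextran FBS medium; compounds 0.59 nM to 92 uM with T3 at 0.4nM final, 18 h at 37 C. Beta-lactamase read by CCF4 fluorescence (460/530 nm); Hill fits gave IC50 and efficacy.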
# [16] = qHTS assay for small molecule disruptors of the mitochondrial membrane potential - 1 hr assay (AID 651754; calls by dose curve; further: nearly all actives have a fitted effect of over 35% in size); conditions: series mostly up to 92.2 µM
# Summary of the method: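 Mitochondrial potential in living HepG2 cells after 1 hr compound treatment at 37C was read with Mito-MPS dye added for a further 30 min. Red aggregate and green monomer fluorescence were measured; loss of potential leaves dye as cytoplasmic monomers.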
# [17] = qHTS assay for small molecule disruptors of the mitochondrial membrane potential - 5 hr assay (AID 651755; calls by dose curve; further: nearly all actives have a fitted effect of over 40% in size); conditions: JC-1-type ratio dye; series mostly up to 92.2 µM
# Summary of the method: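 Read-out: ratiometric Mito-MPS fluorescence, green monomer (ex 490/em 535) vs red mitochondrial aggregate (ex 540/em 590). HepG2 cells treated 5 hr at 37C before 30 min dye loading.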
# [18] = qHTS assay for small molecule agonists of the antioxidant response element (ARE) signaling pathway measured by Nrf2-dependant transcriptional activity (AID 720636; active means well fitted curve in the direction sought with a large enough effect in the repeat runs; an effect the other way counts as inactive or inconclusive); conditions: ARE-luc HepG2, Nrf2 luciferase reporter, 16 h; series mostly up to 92.4 µM
# Summary of the method: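 Quantitative HTS format in HepG2 cells stably expressing an ARE-luciferase reporter; 16 hr compound treatment at 37 C, luciferase signal detected with ONE-Glo.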
# [19] = biological target: Nuclear receptor subfamily 1 group I member 2 (Rattus norvegicus) (UniProt Q9R1A7); test: qHTS assay for small molecule activators of the rat pregnane X receptor (rPXR) signaling pathway (AID 651751; call rule not given here); conditions: rPXR reporter cells, luciferase (One-Glo), 24 h
# Sequence of Nuclear receptor subfamily 1 group I member 2 (Rattus norvegicus) (Q9R1A7 whole entry, looked up): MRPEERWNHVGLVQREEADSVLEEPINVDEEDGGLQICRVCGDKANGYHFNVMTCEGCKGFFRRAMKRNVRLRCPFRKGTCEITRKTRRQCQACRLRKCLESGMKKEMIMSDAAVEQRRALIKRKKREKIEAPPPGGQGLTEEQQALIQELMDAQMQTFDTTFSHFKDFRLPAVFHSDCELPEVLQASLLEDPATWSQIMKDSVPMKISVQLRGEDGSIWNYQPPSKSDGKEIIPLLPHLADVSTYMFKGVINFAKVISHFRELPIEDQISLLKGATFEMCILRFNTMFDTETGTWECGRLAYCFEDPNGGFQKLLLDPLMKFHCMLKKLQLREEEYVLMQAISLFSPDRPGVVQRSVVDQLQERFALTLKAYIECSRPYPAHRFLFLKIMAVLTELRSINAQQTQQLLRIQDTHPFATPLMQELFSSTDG
# [20] = MultiTox-Fluor Cytotoxicity Assay - LYMP1-002 - Dead Cells (AID 960); conditions: LYMP1-002 lymphoblastoid cells, dead-cell protease fluorescence; series mostly up to 46.1 µM; further: nearly all actives have a fitted effect of over 60% in size; further: potency means the concentration at half of the fitted maximal effect
# Summary of the method: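 Dead-cell fluorescence (Ex/Em 485/520) after 16 h compound exposure at 37 C of LYMP1-002 lymphoblastoid cells in complete medium; AC50 by Hill equation, with data scaled between DMSO and 15 uM tetraoctylammonium bromide.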
smiles,measurement,setting,value
O=C(OCc1ccccc1)c1ccccc1O,Potency,[1],> 92 µM (inactive)
same,"activity change, negative = cytotoxicity",[2],-11.2% (inactive)
same,Potency,[3],inactive
same,Potency,[4],inactive
same,Potency,[5],inactive
same,Potency,[6],inactive
same,Potency,[7],inactive
same,Potency,[8],inactive
same,Potency,[9],inactive
same,Potency,[10],inactive
same,Potency,[11],inactive
same,Potency,[12],inactive
same,max response,[13],-8.01% and -0.712%
same,Potency,[14],inactive
same,activity change % (negative = inhibition),[15],-8.64% (inactive)
same,Potency,[16],inactive
same,Potency,[17],inactive
same,Potency,[18],inactive
same,max response,[19],-3.94% (inactive) and -2.55% (inactive)
Cc1ccc(S(N)(=O)=O)cc1,Potency,[1],> 92 µM (inactive)
same,"activity change, negative = cytotoxicity",[2],-12.6% (inactive)
same,Potency,[3],inactive
same,Potency,[4],inactive
same,Potency,[5],inactive
same,Potency,[6],inactive
same,Potency,[20],inactive
same,Potency,[7],inactive
same,Potency,[8],inactive
same,Potency,[9],inactive
same,Potency,[10],inactive
same,Potency,[11],inactive
same,Potency,[12],inactive
same,max response,[13],-3.23% and -4.03%
same,Potency,[14],inactive
same,activity change % (negative = inhibition),[15],17.3% (inactive) and -1.91% (inactive)
same,Potency,[16],inactive
same,Potency,[17],inactive
same,Potency,[18],inactive
same,max response,[19],-1.87% (inactive) and 3.62% (inactive)
C=CC(C)(O)CCCC(C)CCCC(C)CCCC(C)C (stereo unspecified),Potency,[1],> 92 µM (inactive)
same,"activity change, negative = cytotoxicity",[2],-17.1% (inactive)
same,Potency,[3],inactive
same,Potency,[4],inactive
same,Potency,[5],inactive
same,Potency,[6],inactive
same,Potency,[20],inactive
same,Potency,[8],inactive
same,Potency,[9],inactive
same,Potency,[10],inactive
same,Potency,[11],inactive
same,Potency,[12],inactive
same,max response,[13],-17.1%
same,Potency,[14],inactive
same,activity change % (negative = inhibition),[15],8.61% (inactive)
same,Potency,[18],inactive
same,max response,[19],4.48% (inactive)
Cc1c(N)cccc1Cl,Potency,[1],> 92 µM (inactive)
same,"activity change, negative = cytotoxicity",[2],-8.37% (inactive)
same,Potency,[3],inactive
same,Potency,[4],inactive
same,Potency,[5],inactive
same,Potency,[6],inactive
same,Potency,[20],inactive
same,Potency,[7],inactive
same,Potency,[8],inactive
same,Potency,[9],inactive
same,Potency,[10],inactive
same,Potency,[11],inactive
same,Potency,[12],inactive
same,max response,[13],8.41%
same,Potency,[14],inactive
same,activity change % (negative = inhibition),[15],0.909% (inactive)
same,Potency,[16],inactive
same,Potency,[17],inactive
same,Potency,[18],inactive
same,max response,[19],7.66% (inactive)
C[C@@H]1CC2(OC(O)[C@]3(C)O[C@H]23)O[C@H]2C[C@@]3(C)[C@@H]4CC[C@H]5C(C)(C)C(O[C@@H]6OC[C@@H](O)[C@H](O)[C@H]6O)CC[C@@]56C[C@@]46CC[C@]3(C)[C@@H]12 (stereo partly specified),Potency,[1],> 92 µM (inactive)
same,"activity change, negative = cytotoxicity",[2],-12.9% (inactive)
same,Potency,[4],31.6 µM (active)
same,Potency,[6],inactive
same,Potency,[7],inactive
same,Potency,[8],inactive
same,Potency,[9],inactive
same,Potency,[10],inactive
same,Potency,[18],inactive
same,max response,[19],-9.9% (inactive)
C=C1CC[C@H](O)C/C1=C/C=C1\CCC[C@]2(C)[C@@H]([C@H](C)CCCC(C)C)CC[C@@H]12,Potency,[1],47.1 µM (active)
same,Potency,[2],31.6 µM (active)
same,Potency,[3],39.8 µM (active)
same,"activity change, negative = cytotoxicity",[4],-97.9% (active)
same,Potency,[5],39.8 µM (active)
same,Potency,[20],31.6 µM (active)
same,Potency,[7],39.8 µM (active)
same,Potency,[8],50.1 µM (active)
same,Potency,[9],39.8 µM (active)
same,Potency,[10],50.1 µM (active)
same,Potency,[12],39.8 µM (active)
same,Potency,[14],inactive
same,Potency,[16],inactive
same,Potency,[17],inactive
same,max response,[19],7.46% (inactive)
C/C=C/C=C/C=O,Potency,[5],39.8 µM (active)
same,Potency,[6],inactive
same,Potency,[20],inactive
same,Potency,[7],39.8 µM (active)
same,Potency,[8],39.8 µM (active)
same,Potency,[9],39.8 µM (active)
same,Potency,[10],31.6 µM (active)
same,Potency,[11],39.8 µM (active)
same,Potency,[12],31.6 µM (active)
same,max response,[13],-9.87%
same,Potency,[14],inactive
same,Potency,[16],inactive
same,Potency,[17],inactive
same,Potency,[18],inactive
same,max response,[19],-0.0021% (inactive)
